Compound activity deposited in PubChem BioAssay by National Center for Advancing Translational Sciences (NCATS).
Sampled rows, rich in hits. Any-hit rate of the full collection: about 8%.
ELG1 DNA repair – qHTS screen for small molecules that inhibit ELG1-dependent DNA repair in human embryonic kidney (HEK293T) cells expressing luciferase-tagged ELG1; 330,000 tested, 2.3% active; HEK293T ELG1-luciferase reporter, luminescence, 16 h; DNA damage induced by 5-fluorouridine; Potency, µM (highest dose often 46.1 µM), hits mostly inhibitors; also: nearly all actives have a fitted effect of over 55% in size
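HEK293T cells expressing luciferase-tagged ELG1 (2,000/well) received 5-Fluorouridine plus compound or DMSO for 16 hr at 37 °C. Luciferase was read by ONE-Glo luminescence after 30 min at room temperature.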
TSHR antagonist – Antagonists of the Thyroid Stimulating Hormone Receptor: HTS campaign; TSHR-expressing cells, TSH-stimulated cAMP HTRF, 2 h; active compounds read low; activity change, negative = inhibition, % at 11.5 µM; 330,000 tested, 0.2% active; AID 504810, 2011;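 active = activity change below a set negative limit, meaning inhibition stronger than a set level, cut at about -70% in these data; inconclusive = activity change between two set negative limits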
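TSHR-expressing cells were treated with compounds, then stimulated with TSH at EC80 (4nM final) for 2 hours at 37 deg C. Cellular cAMP was measured by HTRF competition between lysate cAMP and cAMP-d2 for a cryptate-labelled anti-cAMP antibody.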
VP16 counter – VP16 counterscreen qHTS for inhibitors of ROR gamma transcriptional activity; 310,000 tested, 3.5% active; Drosophila S2 Gal4-VP16 UAS-luciferase, luminescence, 20 h; Potency, µM (doses to about 53.6 µM), usual class: inhibitors;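 also: Gal4-VP16 expression switched on by copper sulfate through the metallothionein promoter; nearly all actives have a fitted effect of over 50% in size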
RORg inh – qHTS for inhibitors of ROR gamma transcriptional activity; Nuclear receptor ROR-gamma (Mus musculus), P51450; Drosophila S2 Gal4-RORgamma UAS-luciferase reporter, 20 h; Potency, µM (titrated, usually from 53.6 µM), hits mostly inhibitors; 310,000 tested, 5.4% active; AID 2551, 2010; also: nearly all actives have a fitted effect of over 60% in size
Target sequence (P51450 whole entry, looked up, the tested form may be a part): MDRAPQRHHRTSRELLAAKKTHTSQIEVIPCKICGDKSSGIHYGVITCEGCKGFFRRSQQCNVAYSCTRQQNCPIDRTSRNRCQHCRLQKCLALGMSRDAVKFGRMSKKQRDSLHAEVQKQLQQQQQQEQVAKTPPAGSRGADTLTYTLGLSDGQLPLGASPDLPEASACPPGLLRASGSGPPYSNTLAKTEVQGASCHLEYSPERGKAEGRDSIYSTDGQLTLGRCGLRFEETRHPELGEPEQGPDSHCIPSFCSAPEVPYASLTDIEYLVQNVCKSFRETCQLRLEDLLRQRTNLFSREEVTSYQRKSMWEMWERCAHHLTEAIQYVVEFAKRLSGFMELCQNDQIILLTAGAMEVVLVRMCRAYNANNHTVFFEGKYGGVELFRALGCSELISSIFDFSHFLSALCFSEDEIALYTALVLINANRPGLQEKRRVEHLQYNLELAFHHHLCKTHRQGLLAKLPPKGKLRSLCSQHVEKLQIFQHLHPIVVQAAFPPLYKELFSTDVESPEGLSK
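Luminescence from a UAS-regulated Photinus luciferase reporter in stably transfected Drosophila Schneider cells is measured; decreased signal marks ROR gamma inhibition. Fusion expression is induced by 700 uM copper sulfate for 20 hr.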
FBPA coupling cs – qHTS Assay for Inhibitors of Fructose-1,6-bisphosphate Aldolase from Giardia Lamblia: Coupling assay counterscreen; coupling enzyme system counterscreen, AmpLite Red fluorescence; activity change, negative = inhibition, % at 58.2 µM, hits read low; 290,000 tested, 0.67% active; AID 2472, 2010; in the data active = activity change below about -30%
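Counterscreen of the coupled detection system alone, without aldolase: glyceraldehyde-3-phosphate coupling enzymes plus AmpLite Red readout. Compounds at 57.5 uM final, 10 min RT preincubation, 20 min RT reaction, fluorescence 525/598 nm.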
Hits are given with their value; - = inactive; ? = inconclusive; . = no result shown; [ ] = dose if it differs, or a comment. Unless noted, calls follow the shape of the dose curve; as a rule, active = well fitted curve in the direction sought with a large enough effect; inconclusive = small, poorly fitted or top-dose-only effect, or another doubt; inactive = no such curve, though single readings can be large; an effect the other way counts as inactive or inconclusive.

SMILES	ELG1 DNA repair	TSHR antagonist	VP16 counter	RORg inh	FBPA coupling cs
COc1ccccc1NC(=S)N(c1ccccc1)C(C)C	-	-	-	?	-
COc1ccc(S(=O)(=O)N2CCCC(C(=O)Nc3cccnc3)C2)cc1Cl (stereo not given)	23.1µM	-	?	?	-
C=CCn1c(SCc2ccccc2F)nc2cc(C(=O)O)ccc2c1=O	-	-	-	-	-
CCc1ccc(NC(=O)CSc2nc(=O)n3cc(C)ccc3n2)cc1	?	-	.	.	.
N[C@@H](C(=O)O)[C@H](CC(=O)O)c1ccc(Cl)cc1	.	.	-	-	-
O=C(CCN1CCCCCC1)c1ccccc1	-	-	-	-	-
CCOc1ccc(S(=O)(=O)Nc2ccc(F)cc2)c(C)c1C	?	-	17.8µM	?	-
O=C(c1cnccn1)N1CCC2(CCN(Cc3ccccc3)CC2)CC1	.	.	-	-	-
COc1ccc(C(=O)NC(=S)N(C)C2CCCCC2)cc1Br	-	-	0.71µM	0.71µM	-
COc1cc2cc(CN(Cc3cccs3)C(=S)Nc3ccccc3)c(=O)[nH]c2cc1OC	8.2µM	-	-	-	-
CC(=O)N1CCN(S(=O)(=O)c2cccc(C(=O)NNC(=O)Cn3nc(C)cc3C)c2)CC1	-	-	.	.	.
S=C(N/N=C/c1ccc2c(c1)OCO2)NC1CC2CCC1C2 (stereo not given)	?	-	3.2µM	4.5µM	-
C[C@H]1Cc2c(-c3ccccc3)nc3c(c2CO1)CN(C(=O)c1ccco1)CC3	.	.	.	.	-
Cc1nn2c([nH]c(=O)c3ccccc32)c1C=O	-	-	11µM	4.5µM	-
O=C(N/N=C/c1cc(Cl)cc(Cl)c1O)c1ccncc1	?	-	?	3.2µM	-
CCOC(=O)/C=C/C(=O)OCC(=O)N1CCN(C(=O)c2ccco2)CC1	-	-	?	11.2µM	.
O=C(c1cccc(Oc2ccc([N+](=O)[O-])cc2Cl)c1)N1CCCCC1	23.1µM	-	-	?	-
COCCCNC(=O)/C(C#N)=C/c1c(N2CCN(c3cccc(Cl)c3)CC2)nc2c(C)cccn2c1=O	23.1µM	-	-	-	-
CN(C)S(=O)(=O)c1cccc(NC(=O)CCc2nc3sc4c(c3c(=O)[nH]2)CCCC4)c1	11.2µM	-	.	.	.
COc1ccc(OC)c(CN2CCN(C(=O)[C@@H](NC(=O)c3cccc(C)c3)C(C)C)CC2)c1	?	-	.	.	.
CS(=O)(=O)N1CCC2(CCN(C(=O)Nc3cccc(C#N)c3)CC2)CC1	.	.	?	-	-
O=C(NC1CC1)C1CCN(C2CCN(C(=O)Cc3ccc4c(c3)OCO4)CC2)CC1	-	-	-	10µM	-
Cc1noc(C)c1-c1nc(Nc2ccncc2)c2ccccc2n1	.	.	-	8.9µM	-
Cc1cccc(N(C)C(=O)CCS(=O)(=O)c2cc3c(cc2Cl)NC(=O)CO3)c1	-	-	-	-	-
CCCCN1C(=S)NC[C@@H]1c1ccccc1	-	-	12.6µM	2.82µM	-
SMILES	ELG1 DNA repair	TSHR antagonist	VP16 counter	RORg inh	FBPA coupling cs
CN(Cc1nc2ccccc2c(=O)[nH]1)Cc1nc2ccsc2c(=O)[nH]1	?	-	5µM	0.4µM	-
CCOc1ccccc1NC(=S)N(CCCN1CCOCC1)Cc1cn(C)c2ccccc12	-	-	?	11µM	-
CCc1nnc(NC(=O)c2ccc(S(=O)(=O)N3CCCC(C)C3)cc2)o1 (stereo not given)	-	-	0.631µM	0.224µM	-
O=C(NC(=S)Nc1ccccc1Br)C1CCCCC1	?	-	.	.	.
COc1ccc(/C=C/C(=O)OCCC(C)C)cc1	.	.	-	-	-
COC(=O)c1c(NC(=O)Cc2ccc(OC)c(S(=O)(=O)N3CCOCC3)c2)sc(C)c1C	?	-	.	.	.
O=C(CSc1nnc(-c2ccco2)o1)N1c2ccccc2CCc2ccccc21	12µM	-	-	-	-
CCCOc1ccc(-c2c(C(=O)N/N=C/c3ccc(OCC)cc3)nnn2-c2nonc2N)cc1	?	-	10µM	10µM	-
COc1ccc(C2C(C(=O)N3CCN(c4ccccc4)CC3)c3ccccc3C(=O)N2C)cc1OC (stereo not given)	-	-	-	-	-
COc1ccc2[nH]c(=O)c(CN(CCc3ccccc3)Cc3nnnn3CC3CCCO3)cc2c1 (stereo not given)	?	-	-	-	-40
COc1nc(Cl)cn(-c2ccc(C)cc2)c1=O	-	-	-	-	-
Cc1cccc(NC2=C(Cl)C(=O)OC2OC(=O)c2ccco2)c1 (stereo not given)	-	-	?	11µM	-
COC(=O)[C@@]1(Cc2ccccc2)[C@H]2c3cc(C(=O)N(C)C)n(CCF)c3C[C@H]2CN1C(=O)c1ccccc1	.	.	-	-	-
O=C(NNC(=S)NC(=O)c1ccccc1)c1ccc([N+](=O)[O-])cc1	-	-	1.4µM	3.5µM	-
C[C@H]1[C@H](C)CC[C@]2(C(=O)O)CC[C@]3(C)C(=CCC4[C@@]5(C)CC[C@H](O)C(C)(C)[C@@H]5CC[C@]43C)[C@H]12 (stereo not given in full)	.	.	.	.	-
Cc1cc(C)cc(NC(=S)N2CCN(c3ncccn3)CC2)c1	-	-	?	14µM	-
CCOc1ccc(CN(C)CC(=O)Nc2ccccc2C(=O)NC2CC2)cc1	15µM	-	.	.	.
Cc1nn(-c2ccccc2)c2c1C1(C(=O)N(C)c3ccccc31)C(C#N)=C(N)O2 (stereo not given)	-	-	?	11µM	-44
Cc1cc(C(F)(F)F)nn1Cc1ccc(C(=O)NCc2ccco2)o1	?	-	?	10µM	-
S=C(Nc1cccc(Cl)c1)NC1CCCCC1	-	-	10µM	3.55µM	-
Cc1ccc(-c2nc3ccccc3s2)cc1S(=O)(=O)N1CCOCC1	?	-	-	-	-
CN(C1=C(NC(=O)c2ccc(Cl)cc2)C(=O)c2ccccc2C1=O)c1ccccc1	?	-	11µM	11µM	-55
C=CCn1c(-c2cc(-c3ccccc3)sc2N)n[nH]c1=S	-	-	10µM	2.2µM	-
CC1(C)CC(=S)Nc2ccccc2S1	-	-	5.01µM	2.82µM	-
NNC(=S)NC1CC2CC1C1C=CCC21 (stereo not given)	-	-	2.8µM	0.45µM	-
Cc1ccc(C)c(N=Nc2ccc(O)c3ncccc23)c1	?	-	-	0.112µM	-
O=C(O)c1ccc(COc2ccccc2/C=C2\NC(=O)N(Cc3ccccc3F)C2=O)cc1	?	-	-	-	-
CCCOc1cccc(C2C(C(=O)c3cccs3)=C(O)C(=O)N2Cc2cccnc2)c1 (stereo not given)	-	-	-	-	-
CCOC(=O)Cc1csc(N/N=C\c2ccc(N(C)C)cc2)n1	?	-	-	?	-
CCCCC1=CC2=C(OC(C)=O)C(=O)C(C)(OC(=O)C3CCCC3)C(=O)C2=CO1 (stereo not given)	.	.	-	-	-
